An excerpt weighted towards active compounds, which were near 1.6% of everything screened.
Rce1 inhib: inhibitors of yeast Ras-converting enzyme | Q03530 | yeast membranes, quenched prenylated peptide cleavage fluorescence | calls only | 290,000 compounds, 0.27% hits;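 active means fall in fluorescence gain of 50% or more versus controls, with final raw signal at or below 3038400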;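 further: plate controls were neutral control wells for no effect and wells lacking membranes for full effect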
V-ATPase pH: alters yeast V-ATPase proton transport. S. cerevisiae, pHLuorin cytosolic pH fluorescence. response, % at 10 µM. 350,000 compounds, 0.37% hits; in the data active means response mostly above about 7.3%, no sharp cut-off; inactive means mostly below about 5.4%; further: actives read high
Efflux pump mplx: antifungal efflux pump inhibition, Nile Red retention; 330,000 compounds, 0.44% hits; inhibition, % at 10 µM; S. cerevisiae Candida pump triplex; AID 485275;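 active means plate passing quality check with inhibition over a set limit, or well fluorescence over plate mean plus 4 SD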;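 further: Nile Red retained in pooled yeast measured as flow cytometry median fluorescence; 0% = buffer negative control and 100% = Enniatin B positive control; higher means more Nile Red kept so more efflux inhibition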
NPR2 activator: GC-B (human) receptor activation; 370,000 compounds, 0.11% hits; activation, % at 10 µM; AID 1920062; HEK293-GC-B cells, CNP EC30, cGMP TR-FRET; 0% at EC30 CNP, 100% saturating CNP;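 active means activation at 10 µM reaching about 35% in either raw or pattern-adjusted values, limit read from the data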
NSD2 inh: NSD2 (human) methyltransferase inhibition | NSD2 peptide methylation, AlphaScreen, 120 min | AID 743445 | inhibition, % at 12.5 µM | 310,000 compounds, 0.54% hits; in the data active means inhibition above about 50%
Target sequence (O96028 whole entry, looked up): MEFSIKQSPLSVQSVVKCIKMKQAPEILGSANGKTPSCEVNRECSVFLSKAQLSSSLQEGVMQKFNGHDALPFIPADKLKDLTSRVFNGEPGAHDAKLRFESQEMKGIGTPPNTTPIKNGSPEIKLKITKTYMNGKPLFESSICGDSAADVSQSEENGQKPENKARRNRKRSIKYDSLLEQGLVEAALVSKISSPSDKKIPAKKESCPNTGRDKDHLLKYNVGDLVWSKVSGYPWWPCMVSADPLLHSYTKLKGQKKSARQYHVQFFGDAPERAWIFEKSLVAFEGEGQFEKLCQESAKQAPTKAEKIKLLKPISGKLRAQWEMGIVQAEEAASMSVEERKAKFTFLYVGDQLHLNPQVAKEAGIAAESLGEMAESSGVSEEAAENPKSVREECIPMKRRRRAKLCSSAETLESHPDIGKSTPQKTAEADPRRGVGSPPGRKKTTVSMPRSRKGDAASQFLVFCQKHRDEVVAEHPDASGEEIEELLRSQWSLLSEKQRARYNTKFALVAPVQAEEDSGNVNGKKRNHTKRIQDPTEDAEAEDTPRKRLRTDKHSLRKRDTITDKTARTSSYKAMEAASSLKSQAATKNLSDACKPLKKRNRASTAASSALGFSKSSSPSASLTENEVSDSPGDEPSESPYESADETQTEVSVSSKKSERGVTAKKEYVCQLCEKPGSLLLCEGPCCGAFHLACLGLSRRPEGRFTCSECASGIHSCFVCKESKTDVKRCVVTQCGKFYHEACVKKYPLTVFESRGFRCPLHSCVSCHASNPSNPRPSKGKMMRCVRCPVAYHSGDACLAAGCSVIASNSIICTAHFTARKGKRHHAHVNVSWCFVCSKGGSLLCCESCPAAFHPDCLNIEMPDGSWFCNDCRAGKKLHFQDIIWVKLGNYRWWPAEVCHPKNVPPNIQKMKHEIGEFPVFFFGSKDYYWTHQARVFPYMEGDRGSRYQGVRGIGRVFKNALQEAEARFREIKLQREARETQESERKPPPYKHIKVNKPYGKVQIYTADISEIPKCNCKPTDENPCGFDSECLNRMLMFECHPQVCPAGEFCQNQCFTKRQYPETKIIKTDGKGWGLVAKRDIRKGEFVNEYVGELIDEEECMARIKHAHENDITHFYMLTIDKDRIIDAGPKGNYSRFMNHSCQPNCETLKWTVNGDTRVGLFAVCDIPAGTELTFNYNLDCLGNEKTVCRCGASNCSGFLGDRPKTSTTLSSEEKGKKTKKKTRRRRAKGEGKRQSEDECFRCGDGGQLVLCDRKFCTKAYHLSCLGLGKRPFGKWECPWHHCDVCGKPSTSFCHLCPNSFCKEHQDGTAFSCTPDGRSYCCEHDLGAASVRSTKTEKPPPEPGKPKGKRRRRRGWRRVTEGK
NPR1 activator: GC-A (human) enzyme activation; P16066; HEK293 GC-A cells, cGMP TR-FRET, EC30 ANP; 0% at EC30 ANP, 100% saturating ANP; activation, % at 10 µM; 370,000 compounds, 0.14% hits; in the data active means activation above about 40%
An asterisk follows results filed as active; i = inactive; . = no result given; + = active, no number.

SMILES	Rce1 inhib	V-ATPase pH	Efflux pump mplx	NPR2 activator	NSD2 inh	NPR1 activator
CC(C)(COC(=O)c1ccccc1)N1CC2CCC(C1)O2	.	19*	.	-2	-5	1
COc1ccccc1C(=O)OCC(=O)NC1CCCC1	i	259*	0	3	-1	3
CN(Cc1ccccc1)S(=O)(=O)c1cccc(C(=O)OCc2ccc(Oc3ccccc3)cc2)c1	.	.	.	-5	5	0
CCN(CC)c1ccc(/C=N/NC(=S)NCc2ccc(OC)cc2)cc1	+	-3	0	-3	3	-7
CSc1nnc(-c2sc(-c3ccccc3)nc2C)n1C	+	0	0	0	-3	5
Cc1cc(NC(=O)COC(=O)c2nccnc2N)n(-c2ccccc2)n1	+	-4	0	2	2	0
Cc1cc(N/N=C/c2ccc(O)c(C)c2O)nc(-c2ccccc2O)n1	+	-2	0	-5	-6	-9
Cn1c(N)c(C(=O)COC(=O)c2cc(C3CC3)nc3ccccc23)c(=O)n(C)c1=O	i	1	0	36*	.	6
Cc1nc2ccccc2n1CC(=O)OCC(=O)NCc1ccccc1	i	-1	0	0	-1	3
CCc1nnc(N/N=C/c2ccc(-c3ccc([N+](=O)[O-])cc3)o2)n1N	i	0	0	-7	11	-4
C[C@@H]([C@@H](O)c1ccccc1)N(C)C(=O)C(N)Cc1ccccc1 (stereo not given in full)	i	26*	0	-8	.	2
Cc1ccc(CNc2nc(-c3cccnc3)nc3ccccc23)cc1	.	-3	0	57*	0	56*
COCCNc1nc2c(-c3cccc(C(F)(F)F)c3)nnn2c2ccccc12	i	-8	0	42*	-2	39
O=C(O)c1cc(-c2ccc(/C=c3\sc4nc5ccc(Br)cc5n4c3=O)o2)ccc1Cl	i	.	1.6*	.	.	.
Cc1ccc(NC(=O)CN2C(=O)S/C(=C/c3ccc(-c4cc(C(=O)O)ccc4C)o3)C2=O)cc1C	i	2	0	-5	6	-10
O=C(c1ccc(COc2ccc(F)cc2)o1)n1cccn1	i	1	0	-7	2	45*
NC(=O)[C@H]1CC2(CC(c3cccc(NC(=O)COc4ccc(Cl)cc4)c3)=NO2)CN1C(=O)C(c1ccccc1)c1ccccc1 (stereo not given in full)	+	-5	0	3	.	0
Cc1cc2c([nH]c3ccccc32)c(C)n1	i	-6	0	1	-7	12
Cc1cc2cc(C#N)c(NCCNC(=S)NCCCN3CCOCC3)nc2cc1C	+	-1	0	-2	2	-1
O=C1NC(c2ccc(Br)cc2)Nc2ccccc21 (stereo not given)	+	0	0	-3	-2	-3
Cc1cccc2cc(CN(Cc3cccs3)C(=S)NCC3CCCO3)c(=O)[nH]c12 (stereo not given)	i	-3	0	0	-2	4
O=C(Cc1ccc(F)cc1)Nc1ccccc1Sc1ccccc1	i	16*	0	-3	-8	-3
Cc1nn(C)cc1C(C)NC(=O)c1cc(COc2cccc3cnccc23)on1 (stereo not given)	.	-1	0	-3	0	0
COc1ccc(OC[C@@H](O)CN2CCC(C(O)(c3ccccc3)c3ccccc3)CC2)cc1	.	.	.	-10	.	-16
O=c1c2cc3cccnc3nc2ncn1CCc1c[nH]c2ccccc12	.	.	.	-10	.	-1
SMILES	Rce1 inhib	V-ATPase pH	Efflux pump mplx	NPR2 activator	NSD2 inh	NPR1 activator
O=C(Nc1ccccc1)Nc1nc2ncccn2c1-c1ccc(F)cc1	.	.	.	-4	.	1
COc1ccc(S[C@]2(C(=O)N3CCN(c4ncccn4)CC3)CC(=O)N(c3ccccc3)[C@@H]2c2ccc(OC)cc2)cc1	.	.	.	-7	.	-5
COC(=O)[C@@]12CCCCC3=C1N(CCC3)C(=O)[C@H]2CC(=O)NCCCCc1ccccc1	.	.	.	-1	.	-1
O=C1C=C(c2ccc3[nH]ccc3c2)C[C@@H](c2ccc(F)cc2)C1	.	0	0	36*	.	3
O=C(CSc1nnc(-c2ccc(F)cc2)o1)N1CCCCC1	i	4	1	5	2	0
CCOC(=O)/C(C#N)=C\c1ccc(OCC(=O)Nc2ccc(C)cc2C)c(OC)c1	i	-9	0	2	-1	47*
Cc1cccc2c(=O)n3c(cc12)-c1[nH]c2ccccc2c1CC3	.	2	.	35*	7	38
COc1cc(N)ccc1C(=O)O	i	-1	0	4	0	1
CC(=O)NC12CC3CC(C1)CC(C(=O)Nc1nc4ccc(F)cc4s1)(C3)C2	i	0	-2	-1	3	43*
Cc1cccc2cc(C#N)c(NCCNC(=S)NCCCN3CCOCC3)nc12	i	0	0	1	.	-3
CCC(=O)Nc1c(C#N)c2nc3ccccc3nc2n1-c1ccccc1C	i	4	0	-5	16	-1
Cc1ccccc1-c1cccc2c3c([nH]c12)[C@@H]1C[C@H]2[C@@H](CN1CC3)[C@H](C)ON2C	.	.	.	-5	.	-3
Cc1nc(-c2ccc(Cl)cc2)sc1C1(C)CC(c2ccccc2Br)=NO1 (stereo not given)	+	-6	.	-1	.	2
O=c1cc(O)c2ccc(O)cc2o1	i	1	0	-4	.	1
COCCCN1C(=O)[C@H](CC(=O)NCCCCc2ccccc2)[C@]2(C(=O)OC)CCCCC=C12	.	.	.	3	.	0
O=C(C#Cc1ccccc1)c1ccc([N+](=O)[O-])cc1	i	12*	.	33	.	39
COc1ccc(-c2c(-c3cc(OC)cc(OC)c3)sc3ccc(OC)cc23)cc1	.	1	0	1	.	-3
CSc1ccc(/C=C/C(=O)OCC(=O)NC(C)C)cc1	+	0	0	-3	.	2
C#CCOCCOCCOCCNc1nc(N2CCN(C(=O)[C@H]([C@@H](C)CC)n3cc(CCCCN)nn3)CC2)nc(N2CCN(C(=O)[C@H](C)n3cc(CCC(=O)O)nn3)CC2)n1	i	1	0	53*	.	3
CN1CCN(c2ccccc2NC(=O)c2ccc(-c3ccc(Br)cc3)o2)CC1	i	2	0	.	.	.
COc1cc(NC(=O)c2ccccn2)ccc1NC(=O)c1ccccc1Cl	.	.	.	-5	.	2
CCN(CC)c1ncnc2c1cnn2Cc1ccc(C)cc1	i	1	0	38*	-2	27
Cc1ccc(C(=O)CSc2nnc(CNc3ccc(C)cc3C)n2Cc2ccco2)cc1	i	-2	0	-2	3	-19
NC(=O)[C@@H]1CC2(CC(c3cccc(NC(=O)CC(c4ccccc4)c4ccccc4)c3)=NO2)CN1C(=O)c1ccc(Cl)cc1 (stereo not given in full)	+	2	0	1	.	0
Cc1ccc(-n2[nH]c(C)c(/C=N/Nc3ccc([N+](=O)[O-])cc3[N+](=O)[O-])c2=O)cc1C	i	-1	0	1	62*	-9
CC(C)(C)N1Cc2nnn(Cc3ccccc3)c2-c2cc(N3CCCC3)ccc2S1(=O)=O	.	.	.	-2	.	-9

Screening data (PubChem)
